# Screening results (PubChem)
# DUX4 txn inh: blocks DUX4-driven transcriptional activation | activity change, negative = inhibition, % (concentration not given with the values) | AID 1224904 | 293T-iDUX4 ZSCAN4-Gaussia luciferase reporter, 24 h; hits give low values | 0.8% of 37,000 active;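 active = mean inhibition of at least 10% in the main channel, exceeding the control channel by a set limit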;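 also: 0% = median of neutral control wells and -100% = median of positive control wells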
# An asterisk follows results filed as active; ! = repeats disagree. The sample as a whole holds a higher share of hits than the screen did.
SMILES,DUX4 txn inh
CCCC#Cc1ccc([C@H]2[C@H]3CN(C(=O)c4cccc(F)c4)CC(=O)N3[C@H]2CO)cc1,-9
CCN(C[C@@H]1[C@@H](c2ccc(-c3ccccc3)cc2)[C@@H](CO)N1CC1CC1)C(C)=O,0
CC(C)(O)C#Cc1ccc([C@@H]2[C@@H](CO)N3CCCCN(Cc4ccccc4F)C[C@@H]23)cc1,16
COC(=O)[C@H]1[C@H](CO)[C@H]2Cn3c(ccc(-c4ccccc4F)c3=O)[C@H]2N1C(=O)c1cnccn1,-2
COc1ccc(NC(=O)N(C)C[C@@H]2OCCCC[C@@H](C)Oc3ccc(NC(=O)c4ccncc4)cc3C(=O)N([C@H](C)CO)C[C@@H]2C)cc1,-1
COc1cccc(S(=O)(=O)N2[C@@H]3CNC[C@H]2C3c2ccc(-c3ccccc3C)cc2)c1 (stereo partly specified),16
Cc1cccc(S(=O)(=O)N2C[C@@H]3[C@H](c4ccccc42)[C@H](CO)N3C(=O)C2CC2)c1,1
COc1ccc2c3c(n(C)c2c1)[C@H](CO)N(CC1CC1)CC31CN(Cc2ccc(F)cc2)C1,-3
CN1c2ccc(-c3ccc(F)cc3)cc2[C@H]2[C@H](CCN2C(=O)C2CCOCC2)[C@@H]1CO,-1
CCCNC(=O)N1C[C@@H]2[C@H](c3ccccc31)[C@@H](CO)N2Cc1ccc2c(c1)OCO2,0
COc1ccccc1CN1C[C@@H]2N[C@H](C1)C2c1ccc(-c2ccccc2)cc1 (stereo partly specified),-46*
COc1cccc(CN2C[C@@H]3N[C@H](C2)C3c2ccc(-c3ccccc3F)cc2)c1 (stereo partly specified),-19*!
COc1cccc(CN2CC3(C2)[C@H](c2ccccc2)[C@@H](CO)N3Cc2ccccc2OC)c1,-36*
COc1cc(CN2C[C@@H]3N[C@H](C2)C3c2ccc(-c3cncnc3)cc2)cc(OC)c1 (stereo partly specified),2
Cc1ccccc1S(=O)(=O)N1CC[C@@H]2[C@H]1c1cc(-c3cccc(F)c3)ccc1N[C@@H]2CO,13
COc1ccc2c3c(n(C)c2c1)[C@H](CO)N(C)CC31CN(C(=O)c2ccccc2F)C1,-32*
COCC(=O)Nc1ccc2c(c1)C(=O)N(C)C[C@H](OC)[C@H](C)CN(CC1CCCCC1)[C@@H](C)CO2,-1
COc1ccccc1CN1[C@@H](CO)[C@@H](c2ccccc2)C12CN(C(C)=O)C2,3
O=C(C[C@H]1C[C@@H]2c3cc(NC(=O)Nc4ccccc4F)ccc3O[C@@H]2[C@H](CO)O1)NCc1cc(F)ccc1F,0
Cn1cnc(S(=O)(=O)N2CC[C@@H]3[C@H]2c2cc(C#Cc4ccc(F)cc4)ccc2N[C@@H]3CO)c1,14
C[C@@H]1CN([C@@H](C)CO)C(=O)c2c(c3ccccc3n2C)-c2ccccc2CO[C@@H]1CN(C)C,-7
CN(C)C(=O)C[C@@H]1CC[C@H]2[C@@H](COC[C@@H](O)CN2S(=O)(=O)c2ccccc2)O1,10
CN(C)C(=O)c1ccc(-c2ccc(C3[C@@H]4CN(Cc5ccc6c(c5)OCO6)C[C@H]3N4)cc2)cc1 (stereo partly specified),-30*!
COc1ccc2c3c([nH]c2c1)[C@H](CO)N(Cc1ccccc1F)CC31CN(S(C)(=O)=O)C1,-45*
OC[C@H]1Nc2ccc(-c3ccc(F)cc3)cc2[C@@H]2[C@H]1CCN2Cc1ccc(F)cc1,-4
SMILES,DUX4 txn inh
CC(C)CC#Cc1ccc([C@@H]2[C@@H](CO)N3CCCCN(S(=O)(=O)Cc4ccccc4)C[C@@H]23)cc1,-14*
O=C(Nc1ccccc1F)N1CCCCN2[C@H](C1)[C@H](c1ccc(C#Cc3cccnc3)cc1)[C@@H]2CO,-10
CCCC(=O)N1CCC2(CC1)CN(Cc1ccncc1)[C@@H](CO)c1[nH]c3cc(OC)ccc3c12,2
Fc1ccc(-c2ccc(C3[C@@H]4CN(Cc5cccc(F)c5)C[C@H]3N4)cc2)cc1 (stereo partly specified),-36*!
O=S(=O)(Cc1ccccc1)N1CCCCN2[C@@H](CO)[C@@H](c3ccc(-c4cccnc4)cc3)[C@@H]2C1,-8
CCCNC(=O)N1CC2(C1)CN(Cc1ccc(F)cc1)[C@@H](CO)c1[nH]c3cc(OC)ccc3c12,-2
OC[C@@H]1[C@@H](c2ccc(/C=C/c3ccccc3)cc2)[C@@H]2CN(Cc3cncnc3)CCCCN12,0
O=C(c1ccc(F)cc1)N1CC[C@@H]2[C@H]1c1cc(-c3ccccc3F)ccc1N[C@@H]2CO,19
O=C(Nc1cccc(F)c1)N1C[C@@H]2N[C@H](C1)C2c1ccc(-c2cncnc2)cc1 (stereo partly specified),-7
c1cncc(CN2C[C@@H]3N[C@H](C2)C3c2ccc(-c3cccnc3)cc2)c1 (stereo partly specified),-3
CO[C@H]1CC[C@H]2CCOc3ccc(C#N)cc3C(=O)N(C)CCCC(=O)N(C)C[C@H]1O2,-5
O=C(O)C[C@@H]1CC[C@@H](NC(=O)c2ccncc2)[C@H](CO)O1,3
CN(C)C(=O)c1cccc(-c2ccc3c(c2)[C@@H]2[C@@H](CCN2Cc2ccccc2F)[C@H](CO)N3)c1,-3
O=C(c1ccccn1)N1C[C@@H]2[C@H](c3ccccc31)[C@@H](CO)N2C(=O)C1CCOCC1,1
CO[C@@H]1CN(C)C(=O)c2cc(NS(C)(=O)=O)ccc2OC[C@@H](C)N(CC2CCOCC2)C[C@@H]1C,-10
